According to PubChem BioAssay:
Where “and” joins values, the source holds several entries; their conditions need not be identical. Equal values may be shown once. Calls of active or inactive are those of the source.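 How the source made its calls, unless noted: active means inhibition at or above 50% relative to wild type and mutant plate controls; inactive means inhibition below 50%.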

Assays:
[1] = inhibitors of TNFa-induced NFkB p65 translocation, primary screen, imaging, HUVEC, MLSMR starter and 10KST1 sets (AID 438;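 active means inhibition above 20% together with a positive visual image hit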;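 further: compound added about 3h40 before a 20 min TNFalpha stimulation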;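 on inhibition: signal is the nuclear over cytoplasmic p65 intensity ratio per well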); settings: HUVEC TNFa-induced p65 nuclear translocation; cell count: measured here: nuclei count (cytotoxicity indicator), at 2.08 µM; inhibition: at 2 µM, stronger effect = higher value, 0% TNFa-plus-vehicle, 100% no-TNFa wells
[2] = inhibitors of mutant huntingtin aggregation, primary screen, imaging, exon1htt(103Q)mCFP cells, high-content imaging (AID 483;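 active means visual image review flags a hit and inhibition of aggregation exceeds 20%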;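 further: compound exposure lasted 3 days before fixation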;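 on nuclei count: percent of the per-plate median nuclei count of sample wells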); settings: exon1htt(103Q)mCFP cell line, aggregate imaging, at 2 µM; inhibition of aggregation: stronger effect = higher value; nuclei count: measured here: cell count, toxicity
[3] = inhibitors of E-selectin induction by TNFa, primary screen, imaging, HUVEC, immunofluorescence, MLSMR starter and 10KST1 sets (AID 487;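 active means visually confirmed hit in the image check and inhibition above 20%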;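 on inhibition: signal is fraction of cell area covered by stained E-selectin grains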;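 on nuclei count: 100% = median nuclei count of all wells on the same plate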); settings: HUVEC TNFalpha-induced E-selectin immunofluorescence imaging, at 2 µM; inhibition: stronger effect = higher value; nuclei count: measured here: cell number, toxicity
[4] = DUSP6 inhibitors restoring Erk phosphorylation by chemical complementation, primary imaging in DUSP6-transfected HeLa (AID 609;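 active means compounds giving at least 50% inhibition in the cell-based MKP-3 phosphatase rescue imaging test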;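 on inhibition: phospho-Erk level distribution per well compared with pooled transfected vehicle control wells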); settings: HeLa MKP-3 transfected, phospho-Erk imaging KS statistic, at 10 µM, cells stimulated with TPA for 15 min
[5] = biological target: Dual specificity protein phosphatase 6 (Homo sapiens) (UniProt Q16828); assay: as above; settings: HeLa MKP-3 transfected, phospho-Erk imaging KS statistic; at 10 µM; stronger effect = higher value; cells stimulated with TPA for 15 min
Dual specificity protein phosphatase 6 (Homo sapiens), sequence (Q16828 whole entry, looked up): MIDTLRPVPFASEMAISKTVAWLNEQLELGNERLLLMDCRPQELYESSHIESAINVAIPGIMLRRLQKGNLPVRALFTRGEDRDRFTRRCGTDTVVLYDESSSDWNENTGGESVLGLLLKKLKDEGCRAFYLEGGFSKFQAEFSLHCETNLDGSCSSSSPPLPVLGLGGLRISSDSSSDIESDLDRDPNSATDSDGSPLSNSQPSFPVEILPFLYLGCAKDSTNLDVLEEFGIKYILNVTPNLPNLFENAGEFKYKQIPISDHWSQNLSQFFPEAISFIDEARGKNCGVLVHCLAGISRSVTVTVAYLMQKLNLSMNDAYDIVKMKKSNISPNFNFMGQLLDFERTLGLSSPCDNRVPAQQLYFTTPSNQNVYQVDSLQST

[6] = biological target: Voltage-gated potassium channel subunit beta-2 (Rattus norvegicus) (UniProt P62483); assay: KvBeta enzyme negative modulators, primary screen, biochemical, NADPH fluorescence (AID 622;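 active means fluorescence slope higher than the sample average by over 3 SD, cut at about -0.22 in these data, passing the limit was not always enough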;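 further: slope of raw intensity against log time taken from 70 to 1610 s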); settings: recombinant KvBeta, 4-cyanobenzaldehyde reduction, at 10 µM, stronger effect = higher value
Voltage-gated potassium channel subunit beta-2 (Rattus norvegicus), sequence (P62483 whole entry, looked up): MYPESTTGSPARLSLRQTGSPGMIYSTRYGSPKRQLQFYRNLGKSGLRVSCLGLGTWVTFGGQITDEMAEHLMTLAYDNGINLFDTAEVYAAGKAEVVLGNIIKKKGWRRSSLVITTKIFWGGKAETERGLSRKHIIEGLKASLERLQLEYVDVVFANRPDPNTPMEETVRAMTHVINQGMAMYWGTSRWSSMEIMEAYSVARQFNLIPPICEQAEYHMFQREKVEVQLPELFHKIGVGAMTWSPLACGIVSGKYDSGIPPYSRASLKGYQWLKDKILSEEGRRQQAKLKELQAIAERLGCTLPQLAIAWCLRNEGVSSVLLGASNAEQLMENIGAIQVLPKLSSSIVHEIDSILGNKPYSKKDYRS

[7] = biological target: Voltage-gated potassium channel subunit beta-2 (Rattus norvegicus) (UniProt P62483); assay: KvBeta positive modulators, primary screen, biochemical, NADPH fluorescence (AID 623;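 active means NADPH fluorescence slope more negative than the mean of all samples by about 3 SD, 99.7% confidence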;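 further: fluorescence intensity change per second fitted from 20 to 320 s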); settings: Recombinant KvBeta, NADPH fluorescence decrease slope, 10 min; at 10 µM; stronger effect = lower value
[8] = biological target: Alpha-2C adrenergic receptor (Homo sapiens) (UniProt P18825); assay: modulators of alpha2C/GIRK thallium flux, primary screen, cell-based, HEK293 alpha2C/GIRK1/2 (AID 624;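 active means fluorescence slope after compound addition differing from the mean of all screened samples at 99.7% confidence, in either direction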;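 further: slope of fluorescence ratio to pre-addition baseline per second over 15 to 24 s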); settings: thallium flux BTC fluorescence, at 10 µM, actives lie on both sides
Alpha-2C adrenergic receptor (Homo sapiens), sequence (P18825 whole entry, looked up): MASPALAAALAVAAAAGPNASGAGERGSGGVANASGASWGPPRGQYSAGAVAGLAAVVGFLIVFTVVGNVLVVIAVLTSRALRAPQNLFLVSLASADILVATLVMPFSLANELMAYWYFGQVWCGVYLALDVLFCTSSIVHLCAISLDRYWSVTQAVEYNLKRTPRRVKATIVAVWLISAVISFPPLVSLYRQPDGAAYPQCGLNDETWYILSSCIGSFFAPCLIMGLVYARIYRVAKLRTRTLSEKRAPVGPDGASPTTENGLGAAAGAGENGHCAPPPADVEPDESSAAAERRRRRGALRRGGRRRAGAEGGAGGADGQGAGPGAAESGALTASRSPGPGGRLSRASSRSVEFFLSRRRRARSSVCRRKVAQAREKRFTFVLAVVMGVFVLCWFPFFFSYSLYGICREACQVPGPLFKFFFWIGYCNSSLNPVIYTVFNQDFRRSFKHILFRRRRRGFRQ

[9] = inhibitors of larval lipid processing in zebrafish, primary screen, whole organism, PED6 fluorescence, gall bladder and intestine (AID 686;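 active means a full or partial loss of lipid-probe fluorescence in the fish gall bladder, intestine or both, judged by eye; inactive means no fluorescence loss, or compound toxic to the fish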;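 further: larvae 5 to 7 days old with five fish per well; signal comes from phospholipase A2 cleavage of quenched PED6 carried via bile; overnight exposure to compound and PED6 before scoring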); settings: Zebrafish larvae PED6 lipid processing, fluorescence scoring; screened at 20 µM (by protocol)
[10] = inhibitors of Chlamydomonas gravitaxis, primary screen, whole organism, Chlamydomonas reinhardtii, WT vs cilia-less mutant, absorbance, 96-well (AID 463189); settings: OD600 absorbance, 2 days, at 10 µM, stronger effect = higher value;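 further: 0% = wild type cc124 cells in DMSO and 100% = ciliumless bld1 mutant cells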
[11] = inhibitors of Sendai virus-induced IRF3 signaling, primary screen, TLR/RLR signaling modifier project, cell-based, Sendai virus stimulus, luciferase, 10K MLSCN set (AID 602276;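 active means inhibition at or above 50% at 10 µM; inactive means inhibition below 50%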;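 further: firefly luciferase from ISG56 promoter only with Renilla not read in this screen; 0% = Sendai virus plus DMSO and 100% = medium plus DMSO without virus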); settings: HEK293 RL24 IRF3 luciferase reporter, at 10 µM, stronger effect = higher value
[12] = inhibitors of poly I:C-induced TLR3 signaling, primary screen, cell-based, poly I:C stimulus, luciferase, 10K MLSCN set (AID 602277;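 active means inhibition of the reporter signal at or above 50%; inactive means inhibition below 50%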); settings: HEK293-TLR3 RL24 IRF3 luciferase reporter, at 10 µM, stronger effect = higher value
[13] = measured here: cell density z-score
[14] = measured here: nuclear c-Myc green intensity z-score
[15] = measured here: nuclear pErk red intensity z-score, stronger effect = higher value

CC1Cc2ccccc2N1NC(=O)c1ccc(Cl)c(S(N)(=O)=O)c1 (configuration not stated)
cell count [1]: 657
inhibition [1]: -3.7% (inactive)
inhibition of aggregation [2]: 4.2% (inactive)
nuclei count [2]: 112%
inhibition [3]: -59.9% (inactive)
nuclei count [3]: 121%
z-score [4, 13]: 0.724
z-score [4, 14]: -0.336
z-score [4, 15]: -0.652
inhibition [5]: 21.2% (inactive)
fluorescence slope [6]: -0.544 (inactive)
NADPH fluorescence slope [7]: -5e-05 (inactive)
slope [8]: 0.0056 (inactive)
outcome [9]: inactive
inhibition [10]: 18.3% (inactive)
inhibition [11]: -7.5% (inactive)
inhibition [12]: -10.9% (inactive)

CCCOc1cccc(-c2nnc(N)s2)c1
cell count [1]: 605
inhibition [1]: -3.6% (inactive)
inhibition of aggregation [2]: -31.3% (inactive)
nuclei count [2]: 108%
inhibition [3]: -83.5% (inactive)
nuclei count [3]: 111%
z-score [4, 13]: 0.352
z-score [4, 14]: -0.262
z-score [4, 15]: -0.207
inhibition [5]: -11.5% (inactive)
fluorescence slope [6]: -0.443 (inactive)
NADPH fluorescence slope [7]: -5.5e-05 (inactive)
slope [8]: 0.00934 (inactive)
outcome [9]: inactive
inhibition [10]: -3.59% (inactive)
inhibition [11]: -30.1% (inactive)
inhibition [12]: -65.7% (inactive)

NNC(=O)c1ccncc1
cell count [1]: 640
inhibition [1]: 1.1% (inactive)
inhibition of aggregation [2]: -3.3% (inactive)
nuclei count [2]: 113%
inhibition [3]: -58.5% (inactive)
nuclei count [3]: 126%
z-score [4, 13]: 1.92
z-score [4, 14]: 0.875
z-score [4, 15]: -1.14
inhibition [5]: 16.8% (inactive)
fluorescence slope [6]: -0.467 (inactive)
NADPH fluorescence slope [7]: -6.4e-05 (inactive)
slope [8]: 0.00499 (inactive)
outcome [9]: inactive
inhibition [10]: 2.05% (inactive)
inhibition [11]: 13.6% (inactive)
inhibition [12]: 39.7% (inactive)

CC(=O)OC(C)C[N+](C)(C)C (configuration not stated)
cell count [1]: 551
inhibition [1]: 2.7% (inactive)
inhibition of aggregation [2]: -10.4% (inactive)
nuclei count [2]: 93.2%
inhibition [3]: -37.2% (inactive)
nuclei count [3]: 109%
z-score [4, 13]: -0.162
z-score [4, 14]: 0.661
z-score [4, 15]: -1.46
inhibition [5]: 5.42% (inactive)
fluorescence slope [6]: -0.469 (inactive)
NADPH fluorescence slope [7]: -5.5e-06 (inactive)
slope [8]: 0.0149 (active)
outcome [9]: inactive
inhibition [10]: 4.19% (inactive) and 8.31% (inactive)
inhibition [11]: 8.52% (inactive)
inhibition [12]: 29.7% (inactive)

O/N=C/c1ccc(OCC(O)COc2ccc(/C=N/O)cc2)cc1
cell count [1]: 678
inhibition [1]: 3.9% (inactive)
inhibition of aggregation [2]: 8.1% (inactive)
nuclei count [2]: 104%
inhibition [3]: -37.7% (inactive)
nuclei count [3]: 114%
z-score [4, 13]: 0.736
z-score [4, 14]: -0.218
z-score [4, 15]: -0.78
inhibition [5]: -8.59% (inactive)
fluorescence slope [6]: -0.33 (inactive)
NADPH fluorescence slope [7]: -1e-05 (inactive)
slope [8]: 0.00891 (inactive)
outcome [9]: inactive
inhibition [10]: 13.7% (inactive)
inhibition [11]: -3.4% (inactive)
inhibition [12]: -9.91% (inactive)

COc1ccc(OC)c(C2C(C#N)=C(N)Oc3cc(C)[nH]c(=O)c32)c1 (configuration not stated)
cell count [1]: 544
inhibition [1]: -31.7% (inactive)
inhibition of aggregation [2]: 19.9% (inactive)
nuclei count [2]: 88.9%
inhibition [3]: -48.5% (inactive)
nuclei count [3]: 122%
z-score [4, 13]: -0.908
z-score [4, 14]: -1.31
z-score [4, 15]: -0.529
inhibition [5]: -7.86% (inactive)
fluorescence slope [6]: -0.536 (inactive)
NADPH fluorescence slope [7]: -5e-05 (inactive)
slope [8]: 0.00618 (inactive)
outcome [9]: inactive
inhibition [10]: 15.7% (inactive)
inhibition [11]: 13.1% (inactive)
inhibition [12]: -12.4% (inactive)

CCN(CCCc1ccccc1)CCCc1ccccc1
cell count [1]: 633
inhibition [1]: -10.9% (inactive)
inhibition of aggregation [2]: -6.3% (inactive)
nuclei count [2]: 95.6%
inhibition [3]: -92.8% (inactive)
nuclei count [3]: 132%
z-score [4, 13]: -0.00243
z-score [4, 14]: 0.557
z-score [4, 15]: -0.117
inhibition [5]: 9.37% (inactive)
fluorescence slope [6]: -0.514 (inactive)
NADPH fluorescence slope [7]: -3.6e-06 (inactive)
slope [8]: 0.00419 (inactive)
outcome [9]: inactive
inhibition [10]: 128% (active)
inhibition [11]: 16.6% (inactive)
inhibition [12]: 29.6% (inactive)

COC(=O)c1ccc(-c2sc3nc(N4CCOCC4)c4c(c3c2N)CCCC4)o1
cell count [1]: 683
inhibition [1]: -7.7% (inactive)
inhibition of aggregation [2]: -43% (inactive)
nuclei count [2]: 103%
inhibition [3]: 18.1% (inactive)
nuclei count [3]: 126%
z-score [4, 13]: -0.0797
z-score [4, 14]: 0.0278
z-score [4, 15]: 1.68
inhibition [5]: 14.4% (inactive)
fluorescence slope [6]: -0.000813 (inactive)
NADPH fluorescence slope [7]: 0 (inactive)
slope [8]: 0.0101 (inactive)
outcome [9]: inactive
inhibition [10]: -6.82% (inactive)
inhibition [11]: 13% (inactive)
inhibition [12]: -14.5% (inactive)

Nc1nc(F)nc2c1ncn2[C@@H]1O[C@H](CO)[C@@H](O)[C@@H]1O
cell count [1]: 526
inhibition [1]: -6.8% (inactive)
inhibition of aggregation [2]: -1.5% (inactive)
nuclei count [2]: 103%
inhibition [3]: 5.4% (inactive)
nuclei count [3]: 106%
z-score [4, 13]: -1.32
z-score [4, 14]: 0.314
z-score [4, 15]: 0.132
inhibition [5]: -2.46% (inactive)
fluorescence slope [6]: -0.491 (inactive)
NADPH fluorescence slope [7]: -3.9e-05 (inactive)
slope [8]: 0.00434 (inactive)
outcome [9]: inactive
inhibition [10]: -8.17% (inactive)
inhibition [11]: 2.74% (inactive)
inhibition [12]: 23.7% (inactive)

CC[N+](C)(CC)CCOC(=O)C(O)(c1ccccc1)C1CCCCC1 (configuration not stated)
cell count [1]: 475
inhibition [1]: -3.8% (inactive)
inhibition of aggregation [2]: 7.2% (inactive)
nuclei count [2]: 95.4%
inhibition [3]: -15.1% (inactive)
nuclei count [3]: 111%
z-score [4, 13]: -1.3
z-score [4, 14]: -0.403
z-score [4, 15]: 0.0665
inhibition [5]: -4.44% (inactive)
fluorescence slope [6]: -0.515 (inactive)
NADPH fluorescence slope [7]: -2.6e-05 (inactive)
slope [8]: 0.00498 (inactive)
outcome [9]: inactive
inhibition [10]: -14% (inactive)
inhibition [11]: 2.1% (inactive)
inhibition [12]: 24.6% (inactive)

NC(N)=NC(N)=NCCc1ccccc1
cell count [1]: 589
inhibition [1]: -4.3% (inactive)
inhibition of aggregation [2]: -8.6% (inactive)
nuclei count [2]: 93.2%
inhibition [3]: -58.8% (inactive)
nuclei count [3]: 108%
z-score [4, 13]: -1
z-score [4, 14]: -0.445
z-score [4, 15]: -0.339
inhibition [5]: -2.46% (inactive)
fluorescence slope [6]: -0.439 (inactive)
NADPH fluorescence slope [7]: -1.7e-05 (inactive)
slope [8]: 0.004 (inactive)
outcome [9]: inactive
inhibition [10]: -5.62% (inactive)
inhibition [11]: 10.9% (inactive)
inhibition [12]: 30.4% (inactive)
